# Bioassay records: PubChem BioAssay, The Scripps Research Institute Molecular Screening Center
# DAX1 inh-1: inhibits human nuclear receptor DAX1; HEK293 Gal4-DAX1 luciferase reporter, luminescence; AID 504766; 0.99% of 340,000 active; P51843; inhibition, % at 6.75 µM;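 active = inhibition above the mean over all tested compounds plus 3 SD, cut at about 4.2% in these data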;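 also: 0% = DAX1-transfected cells with DMSO and 100% = empty-vector control cells with DMSO; inhibition shows as a rise in luminescence from relieved DAX1 repression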
# Target sequence (P51843 207-470 limits assumed): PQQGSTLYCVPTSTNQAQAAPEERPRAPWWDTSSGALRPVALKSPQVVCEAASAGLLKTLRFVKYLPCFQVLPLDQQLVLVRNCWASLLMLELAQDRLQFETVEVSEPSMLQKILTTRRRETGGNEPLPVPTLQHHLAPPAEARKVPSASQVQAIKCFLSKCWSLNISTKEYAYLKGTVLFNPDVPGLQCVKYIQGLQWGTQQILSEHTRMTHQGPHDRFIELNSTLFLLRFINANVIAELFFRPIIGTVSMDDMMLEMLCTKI
# hgDAF-12 ag: hgDAF-12 agonism, primary luciferase screen | 1.8% of 370,000 active | activation, % at 6.8 µM | HEK293 GAL4-hgDAF12 UAS-luciferase reporter, agonist luminescence; normalized to butyrate control;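 active = activation above a cutoff set at the mean of all screened compounds plus 3 SD, cut at about 10% in these data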;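 also: 0% = DMSO wells and 100% = sodium butyrate wells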
# hcDAF12 agonist: activates DAF-12 receptor from parasite H. contortus; AID 652067; HEK293 hcDAF-12 lit1-tk-luc reporter, luminescence; 0% DMSO, 100% Δ7-dafachronic acid; 1.4% of 370,000 active; activation, % at 6.8 µM;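 active = activation above the mean of all tested compounds plus 3 SD, cut at about 5.5% in these data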;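 also: 100% = response to 3 µM Δ7-dafachronic acid high control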
# DAX1 inh-2: blocks DAX1 repression of SF-1 activated StAR promoter. 1.1% of 370,000 active. HEK293T StAR-luciferase reporter, SF-1/DAX-1 repression relief. inhibition, % at 6.8 µM;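 active = inhibition above the mean over all tested compounds plus 3 SD, cut at about 3.6% in these data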;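 also: 0% = DAX-1 cells with DMSO and 100% = cells lacking DAX-1 with DMSO; higher inhibition means more luminescence from relief of DAX-1 repression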
# ssDAF12 agonist: activates DAF-12 receptor from parasite S. stercoralis; activation, % at 6.8 µM; AID 652126; HEK293 ssDAF-12/GRIP1 lit1-tk-luc reporter, luminescence; % of 3 µM dafachronic acid response; 1% of 370,000 active;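 active = activation above the mean over all tested compounds plus 3 SD, cut at about 0.9% in these data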;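 also: 0% = DMSO-only wells and 100% = 3 µM delta7-dafachronic acid wells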
# Numbers without * were called inactive; / = no result given. This is a sample that favours compounds with a hit; in the whole collection about 4.1% have one here.
SMILES,DAX1 inh-1,hgDAF-12 ag,hcDAF12 agonist,DAX1 inh-2,ssDAF12 agonist
O=C(CSc1nnc(-c2ccccc2)n1-c1ccc(Cl)cc1)Nc1ccc(OCc2ccccc2)cc1,/,-1,1,0,-1
CN=C1S/C(=C\c2cn(CC(=O)OC)c3ccccc23)C(=O)N1C,0,-2,5,0,0.9*
O=C(CCc1nnc(CCCCc2ccccc2)o1)NC1CCCC1,0,0,-3,-1,-2
COc1ccc(Nc2cc(C)c3c(O)cccc3n2)cc1,1,12*,1,0,-1
COC(=O)[C@]12C[C@H](CC(=O)NCCCCc3ccccc3)C(=O)N(Cc3ccccc3)C1=C[C@H](C(C)(C)C)O[C@@H]2C,/,1,0,-1,-1
O=C(CNC(=O)c1ccncc1)N/N=C/c1ccc(Br)cc1,6.5*,-1,-2,0,-1
CCOc1ccc(N(CC(=O)NCc2ccccc2C)S(C)(=O)=O)cc1,4.3*,8,2,2,0
c1csc(C2C3=C(Nc4ncnn42)c2ccccc2OC3)c1 (centres undefined),0,0,2,0,1.1*
COCCNC(=O)C(c1ccc(Cl)cc1)N(Cc1ccco1)C(=O)CCC(=O)Nc1ccccn1 (centres undefined),8.8*,3,2,0,-1
c1ccc2nc3c(nc2c1)OCC1CCCCN31 (centres undefined),4,8,6.2*,1,1
Cc1ccc(-n2nnc(-c3cccnc3Cl)n2)cc1,1,12*,4,2,0
Cc1ccc2[nH]c(O)c(N=Nc3ccccc3[N+](=O)[O-])c2c1,1,3,3,1,0
O=C(N[C@H](Cc1ccccc1)C(=O)N(CCC1=CCCCC1)CC1CC1)[C@H]1O[C@@H](n2ccc(=O)[nH]c2=O)[C@H](O)[C@@H]1O,/,0,2,1,-1
CCOC(=O)C1=NOC(C(C)=O)(C(=O)Nc2cc(C)cc(C)c2)C1 (centres undefined),/,0,-1,0,0
O=C(COc1ccc(Cl)cc1Cl)OCC(=O)N1CCCc2ccccc21,9.8*,4,5,1,1
NC(=S)N=Nc1c(O)n(CC(=O)Nc2ccccc2)c2ccccc12,-1,-1,-2,0,-1
COc1ccc(-c2cc(C(=O)OCC(=O)NC3CC3)c3ccccc3n2)cc1,0,2,-1,-1,-1
CCn1c(SCC(=O)Nc2ccc(NC(C)=O)cc2)nc2c([nH]c3ccccc32)c1=O,1,1,5.6*,0,1.1*
CCOC(=O)CC[C@H]1CC[C@]2(CCCN(C3CCCCC3)C2)O1,/,3,-1,1,-1
O=[N+]([O-])c1cccc(COc2cccc(CO)c2)c1,1,9,0,2,-1
O=C(CCC(=O)NNc1nc2ccccc2c2nc(-c3ccccc3)nn12)NCCCN1CCOCC1,0,5,5.6*,0,0
Cc1ccc(NC(=O)[C@@H](Cc2ccccc2)NC(=O)[C@H]2O[C@@H](n3ccc(=O)[nH]c3=O)[C@H](O)[C@@H]2O)cc1C,/,2,-1,1,-1
O=C(O)c1ccc(/C=N/Nc2nnnn2-c2ccccc2)cc1,-2,0,0,0,1.6*
COc1ccc(NC(=O)c2cc(-c3cccc(OC)c3)on2)cc1,0,-2,0,0,0
CCCN1CCCCC(NC(=O)c2ccc(F)c(F)c2)C1=O (centres undefined),/,0,1,0,-1
SMILES,DAX1 inh-1,hgDAF-12 ag,hcDAF12 agonist,DAX1 inh-2,ssDAF12 agonist
N#Cc1ccsc1NC(=O)COC(=O)c1cc(Br)ccc1O,6.0*,1,4,1,0
CCOC(=O)CSc1nc(CC)nc2ccccc12,0,1,0,0,-2
COc1ccc(NC(=O)CN(C)C(=O)CNC(=O)c2ccc3ccccc3c2)cc1,4.2*,9,3,3,1
COc1ccc(C2C(=O)NN=C2C)cc1 (centres undefined),5.3*,1,0,1,-1
Cc1cccc(C(=O)Nc2c(-c3ccccc3)nc3ncccn23)c1,/,3,-2,-2,0
Cc1ccnc(NC(=O)CNC(=O)c2ccc(C)s2)c1,2,10,3,4.0*,0
COc1ccc(NC(=O)CSc2nnc(NC(=O)C3CCC3)s2)cc1,0,0,-2,0,-1
CC(C)(C)OC(=O)N(CCc1ccccc1)Cc1cccc(OCc2cccc(NC(=O)c3ccccc3)c2)c1,-1,1,1,4.1*,-1
Cc1ccc(S(=O)(=O)Nc2ccc(-c3cn4ccc(C)cc4n3)cc2)cc1,0,4,-1,0,-2
COc1ccc(C2=NN(S(=O)(=O)c3ccccc3)C(c3ccccc3)C2)cc1 (centres undefined),1,0,0,0,-1
C/C(=N/NC(=O)c1ccc(Br)o1)c1cccs1,1,7,1,3.7*,0
CCOC(=O)c1sc(NC(=O)c2cccnc2)nc1C,2,1,5.9*,0,-1
FC(F)(F)c1cc(Cc2nc3ccccc3n2C(CCc2ccccc2)c2nc3ccccc3[nH]2)cc(C(F)(F)F)c1 (centres undefined),/,6,0,3.9*,-2
CC1(C(=O)NCC2CC2)CCN1C(=O)C/C=C/c1ccccc1 (centres undefined),/,1,-3,0,-1
Cc1ccc(-c2csc(NC(=O)COC(=O)c3cccc(S(=O)(=O)N4CCOCC4)c3)n2)cc1,/,7,1,3.6*,-1
COc1cc2c(c(OC)c1OC)C1(CCCCC1)CC2NCC=C(C)C (centres undefined),/,1,1,1,-1
Nc1ccc2nc(SCC(=O)c3ccccc3)sc2c1,-1,4,2,-1,1.3*
COc1cc2c(cc1NC(=O)COC(=O)C(CCSC)NC(=O)c1ccccc1Cl)oc1ccccc12 (centres undefined),-1,-1,5,1,2.5*
CCc1nc(N2CCN(C(=O)CCl)CC2)c2c3c(sc2n1)CC(C)CC3 (centres undefined),4.4*,1,0,-1,-1
Cc1cccc(-n2ncc3c(NCc4cccs4)ncnc32)c1,0,9,1,2,1.2*
Nc1cc[n+](CC(=O)c2ccccc2)cc1,1,-2,-3,-1,-1
C[C@H]1C2CC(OC(=O)Nc3ccccc3C(F)(F)F)C(C2)[C@H]2CCCCN21 (some centres undefined),/,1,0,1,-1
C/C(C=NNC(=O)CSc1nc2ccccc2n1Cc1ccccc1Cl)=C\c1ccccc1,/,0,0,0,-1
COc1ccc(C(=O)C(=NN)c2ccccc2)cc1,1,12*,0,3,0
CCC(C(=O)Nc1ccccc1N1CCCC1)c1ccccc1F (centres undefined),/,3,-2,-1,-1
COc1ccc(-n2c(SCC(=O)N3CCCCC3C)nnc2-c2ccncc2)cc1 (centres undefined),/,-1,-2,-1,-1
CC(=O)Nc1ccc(Nc2nc(-c3sc(NC(C)=O)nc3C)cs2)cc1,3,2,-3,-1,-1
CC1CC(C)CN(CCCNC(=O)c2ccc3nc(N4CCOCC4)sc3c2)C1 (centres undefined),0,-1,-1,0,-2
